Results published in PubChem BioAssay.
For some assays here: Potency and affinity values are given separately. The source made the active and inactive calls. Unless noted, no cut-off is given here; in the data, nearly all actives have IC50 up to about 0.91 µM.

Target: Protein kinase 7 (PK7), Plasmodium falciparum 3D7 (PF3D7_0213400) (UniProt Q7YTF7)
Assay: inhibition of Plasmodium PK7 catalytic activity – biochemical, TCAMS antimalarial set, Kinase-Glo luminescence (AID 1159587; call rule not given here)
Conditions: recombinant PfPK7, Kinase-Glo ATP depletion luminescence

Protein kinase 7 (PK7), Plasmodium falciparum 3D7 (PF3D7_0213400), sequence (Q7YTF7 1-343): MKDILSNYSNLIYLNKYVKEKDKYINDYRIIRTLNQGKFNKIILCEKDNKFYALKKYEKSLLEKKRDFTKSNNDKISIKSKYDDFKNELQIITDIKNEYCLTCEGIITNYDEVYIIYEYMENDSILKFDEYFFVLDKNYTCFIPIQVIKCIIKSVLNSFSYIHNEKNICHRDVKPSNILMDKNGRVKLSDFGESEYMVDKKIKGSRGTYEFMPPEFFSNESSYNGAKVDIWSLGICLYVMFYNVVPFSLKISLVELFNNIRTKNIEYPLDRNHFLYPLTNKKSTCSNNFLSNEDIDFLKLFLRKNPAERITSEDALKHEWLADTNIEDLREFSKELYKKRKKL

outcome, inactive:
O=C(Oc1ccc(C2CNCCc3c2cc(OC(=O)c2ccc(O)cc2)c(OC(=O)c2ccc(O)cc2)c3Cl)cc1)c1ccc(O)cc1 (stereo not given)
Nc1ccc2[nH]cc(C3CCN(CCC4CCN(C(=O)/C=C/c5ccc(Cl)c(Cl)c5)CC4)CC3)c2n1
COc1cc(N(C)Cc2cnc3nc(N)nc(N)c3n2)cc(OC)c1OC
COc1ccc2ncn(-c3ccc(C(N)=O)c(OCc4ccccc4C(F)(F)F)c3)c2c1
Oc1ccc(CCNc2nc(NCc3ccccc3-c3cccc(Cl)c3)nc(N3CCNCC3)n2)cc1
NC1CCCN(Cc2ccc(-c3ccc(-c4nc5ccccc5[nH]4)s3)cc2)C1 (stereo not given)
CCCc1ccc(NC(=O)c2cccc(CN3CCCN(Cc4cccc(C#N)c4)CC3)c2)cc1
CN(C)CCOc1ccc(-c2cc(-c3ccc(Cl)c(O)c3)c(-c3ccncc3)[nH]2)cc1
COc1ccc(CC(=O)Nc2ccc(-c3cccc(-c4nc5c(C)cccc5[nH]4)c3)cc2)cc1O
COc1cccc(OC)c1OCCCOc1c(C)nc(N)nc1N
c1csc(-c2nc(NCC3CCCO3)ncc2-c2ccsc2)n1 (stereo not given)
COc1ccccc1C1CCN(CCN2CCC(NC(=O)c3ccc(-c4ccc(C#N)cc4)cc3)CC2)CC1
CCCCCN1CCCC(NS(=O)(=O)c2ccc(C(=O)Nc3cccc(C(F)(F)F)c3)cc2)C1 (stereo not given)
CCCCc1ccc(-c2c(N)nc(N)nc2CC)cc1
Cc1cc2c(/C=C/C(=O)NC3CCC(CCN4CCc5ccc(C#N)cc5CC4)CC3)cccc2[nH]1 (stereo not given)
O=C(Nc1ccc(Cl)c(Cl)c1)N1CCC(CNCc2cccc([N+](=O)[O-])c2)CC1
CN1CCCc2ccc(NC(=O)Nc3ccc(Cl)c(Cl)c3)cc2C1
Cc1ccc(Cn2ncc(N3C[C@@H](C)N[C@@H](C)C3)c(Cl)c2=O)cc1NC(=O)Nc1ccc(-c2ccccc2)cc1
Cc1cc(NN=Cc2ccc(Cl)cc2)c2ccc(F)cc2n1
CCc1nc(N)nc(N)c1-c1ccc(C(C)(C)C)cc1
Cc1nn(-c2ccnc3cc(Cl)ccc23)c(C)c1C(=O)NCc1cc(Cl)cc(Cl)c1
Cc1nc(Nc2ccc(C)c(Cl)c2)c2c(C)noc2n1
Cc1onc(-c2ccccc2)c1-c1nc(NC2CCCC(C)C2)no1 (stereo not given)
O=C(N[C@H]1CCN(CCc2ccc(O[C@H]3CCNC3)c(Cl)c2)C1)c1ccc(Cl)c(Cl)c1
FC(F)(F)COc1c(CCNCCCCNCCc2ccc3ccccc3c2OCC(F)(F)F)ccc2ccccc12

Target: Calcium-dependent protein kinase 4 (Plasmodium falciparum (isolate 3D7)) (UniProt Q8IBS5)
Sequence (Q8IBS5 whole entry, looked up): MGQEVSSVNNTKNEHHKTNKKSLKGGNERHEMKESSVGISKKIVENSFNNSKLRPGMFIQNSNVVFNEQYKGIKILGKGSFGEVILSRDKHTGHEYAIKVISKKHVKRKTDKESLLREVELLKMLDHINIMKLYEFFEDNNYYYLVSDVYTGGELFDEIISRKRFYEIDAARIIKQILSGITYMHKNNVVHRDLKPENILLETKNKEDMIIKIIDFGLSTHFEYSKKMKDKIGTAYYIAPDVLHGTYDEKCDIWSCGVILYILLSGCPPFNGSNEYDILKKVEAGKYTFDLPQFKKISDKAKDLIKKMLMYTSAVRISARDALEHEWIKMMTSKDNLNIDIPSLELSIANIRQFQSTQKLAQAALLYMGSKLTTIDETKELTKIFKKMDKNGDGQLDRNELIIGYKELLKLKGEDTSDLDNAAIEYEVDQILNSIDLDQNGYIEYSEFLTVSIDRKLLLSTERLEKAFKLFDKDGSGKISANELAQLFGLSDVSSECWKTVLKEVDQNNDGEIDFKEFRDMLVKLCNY
Assay: PfCDPK4 kinase inhibitors, biochemical, TCAMS library (AID 1159588)
Conditions: recombinant PfCDPK4, Kinase-Glo ATP depletion luminescence

outcome, inactive:
OCCc1ccc(Nc2nccc(-c3nnc4ccccn34)n2)cc1
COc1ccc(Cn2ccc3c4c(N)nc(N)nc4ccc32)cc1
O=C(NCCSCc1c(F)cccc1Cl)c1cnc2c(c1)nc(-c1cnc(-c3ccccc3)[nH]1)n2CCc1cnc[nH]1
O=C(CSc1nccn1C1CCCC1)Nc1cc(C(F)(F)F)ccc1Cl
OC(CNCc1ccccc1OCc1ccccc1)c1cccc(Br)c1 (stereo not given)
NC1CCN(Cc2cccc(-c3ccc(-c4nc5ccccc5[nH]4)s3)c2)C1 (stereo not given)
CN1CCN(c2ccc(-c3cc(-c4ccncc4)c(-c4ccc(Cl)c(O)c4)o3)cc2)CC1
CC(C)C1=C[C@H]2C[C@]3(C4OCCO4)[C@@H]4CC[C@@H](C)[C@H]4C[C@@]2(C(=O)OCC2COCO2)[C@]13C(=O)OC(c1ccccc1)c1ccccc1 (stereo not given in full)
Cc1ccc(CNC(=O)[C@H](CCCN)Nc2nc(Nc3ccccc3)ncc2C)cc1
CCn1c(Sc2ccc([N+](=O)[O-])c(C#N)c2)nnc1-c1ccc(Cl)cc1
Cc1cccc(NC(=O)Nc2cccc(-c3ccc(-c4nc5ccc(C(F)(F)F)cc5[nH]4)cc3)c2)c1
CN1CCCC(CN2CCN(Cc3cccc(-c4ccc(-c5nc6ccc(F)cc6[nH]5)cc4)c3)CC2)C1 (stereo not given)
CN1CCC(N2CCN(CCOc3cc(NC(=O)/C=C/c4ccccc4Cl)ccc3Br)CC2)CC1
Cc1nc(N)nc(N)c1OCc1cccc2ccccc12
CN(C1CCC(NC(=O)/C=C/c2ccccc2)CC1)C1CC2(CCN(C(=O)OC(C)(C)C)CC2)c2ccccc21 (stereo not given)
O=C(Oc1ccc(C2CNCCc3c2cc(OC(=O)c2ccc(O)cc2)c(OC(=O)c2ccc(O)cc2)c3Cl)cc1)c1ccc(O)cc1 (stereo not given)
Nc1ccc2[nH]cc(C3CCN(CCC4CCN(C(=O)/C=C/c5ccc(Cl)c(Cl)c5)CC4)CC3)c2n1
COc1cc(N(C)Cc2cnc3nc(N)nc(N)c3n2)cc(OC)c1OC
COc1ccc2ncn(-c3ccc(C(N)=O)c(OCc4ccccc4C(F)(F)F)c3)c2c1
Oc1ccc(CCNc2nc(NCc3ccccc3-c3cccc(Cl)c3)nc(N3CCNCC3)n2)cc1
NC1CCCN(Cc2ccc(-c3ccc(-c4nc5ccccc5[nH]4)s3)cc2)C1 (stereo not given)
CCCc1ccc(NC(=O)c2cccc(CN3CCCN(Cc4cccc(C#N)c4)CC3)c2)cc1
CN(C)CCOc1ccc(-c2cc(-c3ccc(Cl)c(O)c3)c(-c3ccncc3)[nH]2)cc1
COc1ccc(CC(=O)Nc2ccc(-c3cccc(-c4nc5c(C)cccc5[nH]4)c3)cc2)cc1O
COc1cccc(OC)c1OCCCOc1c(C)nc(N)nc1N
c1csc(-c2nc(NCC3CCCO3)ncc2-c2ccsc2)n1 (stereo not given)
COc1ccccc1C1CCN(CCN2CCC(NC(=O)c3ccc(-c4ccc(C#N)cc4)cc3)CC2)CC1
CCCCCN1CCCC(NS(=O)(=O)c2ccc(C(=O)Nc3cccc(C(F)(F)F)c3)cc2)C1 (stereo not given)
CCCCc1ccc(-c2c(N)nc(N)nc2CC)cc1
Cc1cc2c(/C=C/C(=O)NC3CCC(CCN4CCc5ccc(C#N)cc5CC4)CC3)cccc2[nH]1 (stereo not given)
O=C(Nc1ccc(Cl)c(Cl)c1)N1CCC(CNCc2cccc([N+](=O)[O-])c2)CC1
CN1CCCc2ccc(NC(=O)Nc3ccc(Cl)c(Cl)c3)cc2C1
Cc1ccc(Cn2ncc(N3C[C@@H](C)N[C@@H](C)C3)c(Cl)c2=O)cc1NC(=O)Nc1ccc(-c2ccccc2)cc1
Cc1cc(NN=Cc2ccc(Cl)cc2)c2ccc(F)cc2n1
CCc1nc(N)nc(N)c1-c1ccc(C(C)(C)C)cc1
Cc1nn(-c2ccnc3cc(Cl)ccc23)c(C)c1C(=O)NCc1cc(Cl)cc(Cl)c1
Cc1nc(Nc2ccc(C)c(Cl)c2)c2c(C)noc2n1
Cc1onc(-c2ccccc2)c1-c1nc(NC2CCCC(C)C2)no1 (stereo not given)
O=C(N[C@H]1CCN(CCc2ccc(O[C@H]3CCNC3)c(Cl)c2)C1)c1ccc(Cl)c(Cl)c1
FC(F)(F)COc1c(CCNCCCCNCCc2ccc3ccccc3c2OCC(F)(F)F)ccc2ccccc12
